Most compounds without a hit are left out; they make up all but 3.5% or so of the library.
FBW7 activator = activators of human E3 ligase FBW7; AID 1259310; AlphaScreen FBW7–phospho-cyclin E peptide binding, activator screen; normalized activity (activation), % at 26.1 µM; 650,000 compounds, 0.13% hits; Q969H0; in the data active = normalized activity above about 1.9%;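 also: purified mutant Fbw7 with reduced substrate affinity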
Target sequence (Q969H0 whole entry, looked up): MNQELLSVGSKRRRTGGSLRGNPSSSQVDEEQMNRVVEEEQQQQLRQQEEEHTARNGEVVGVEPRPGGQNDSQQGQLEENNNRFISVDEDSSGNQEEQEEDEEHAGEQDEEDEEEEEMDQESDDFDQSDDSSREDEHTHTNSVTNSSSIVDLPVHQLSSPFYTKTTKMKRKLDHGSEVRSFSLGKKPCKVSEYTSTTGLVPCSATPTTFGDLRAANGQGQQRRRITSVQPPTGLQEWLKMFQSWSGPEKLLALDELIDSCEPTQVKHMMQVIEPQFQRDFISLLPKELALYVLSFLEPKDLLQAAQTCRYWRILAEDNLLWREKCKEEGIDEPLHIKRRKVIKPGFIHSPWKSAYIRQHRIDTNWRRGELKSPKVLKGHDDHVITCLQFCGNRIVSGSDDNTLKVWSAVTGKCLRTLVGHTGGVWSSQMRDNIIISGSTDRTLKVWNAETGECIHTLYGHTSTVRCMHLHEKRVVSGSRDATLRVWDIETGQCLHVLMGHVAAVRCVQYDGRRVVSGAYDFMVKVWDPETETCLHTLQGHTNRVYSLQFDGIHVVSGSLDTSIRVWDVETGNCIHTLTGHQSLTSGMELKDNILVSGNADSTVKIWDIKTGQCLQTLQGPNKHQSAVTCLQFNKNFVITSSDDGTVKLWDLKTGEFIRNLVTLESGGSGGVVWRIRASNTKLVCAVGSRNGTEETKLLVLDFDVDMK
MITF inh = human MITF inhibition, primary screen; AlphaScreen MITF homodimerization, bead proximity signal; AID 1259374; 650,000 compounds, 0.91% hits; inhibition, % at 2.6 µM; in the data active = inhibition above about 50%
TEAD-YAP block = TEAD-YAP interaction inhibition | HEK-TIYL cells, TEAD-Gal4/YAP UAS-luciferase luminescence | 640,000 compounds, 1.4% hits | AID 1259422 | inhibition, % at 9.12 µM; in the data active = inhibition above about 32%
GPR151 ag = activates the human receptor GPR151; PathHunter beta-arrestin GPR151 cells, luminescence; activation, % at 11.2 µM; 650,000 compounds, 1% hits; AID 1508602; in the data active = activation above about 4.9%
MITF inh conf = confirmation of human MITF inhibitors. shares compounds with MITF inh. AlphaScreen MITF homodimerization, biotin/His-MITF beads. inhibition, % at 2.6 µM. 4,700 compounds, 16% hits;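 active = inhibition above a cutoff derived from the DMSO control wells, cut at about 28% in these data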;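 also: inhibitors lower the bead chemiluminescence by keeping MITF from dimerizing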
AS interf DR = AlphaScreen optical interference, dose response counter-screen. shares compounds with MITF inh. AlphaScreen optical interference counterscreen, cell-free. IC50, µM. 480 compounds, 6% hits. AID 1259373; call rule not given here
AlphaScreen intf2 = counter-screen: compounds optically interfering with AlphaScreen. shares compounds with MITF inh. LysRS AlphaScreen counterscreen, signal interference, triplicate. inhibition, % at 2.6 µM. 4,700 compounds, 7.6% hits;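 active = inhibition above a cutoff derived from the DMSO control wells, cut at about 30% in these data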
Numbers stand for hits; . = inactive; / = not tested or not shown.

SMILES | FBW7 activator | MITF inh | TEAD-YAP block | GPR151 ag | MITF inh conf | AlphaScreen intf2 | others
Cc1nc(NCCC2=CCCCC2)c2c3c(sc2n1)CCCC3 | . | . | . | . | / | /
COCc1cc(C)nc(SCC(=O)Oc2ccccc2)c1C#N | . | . | . | . | / | /
CCN(CC)C(=O)C1CCCN(Cc2sccc2C)C1 (stereo not given) | . | 51 | . | . | . | .
CCOC(=O)C1CCCN(CC(O)COc2cccc(C)c2C)C1 (stereo not given) | . | . | . | . | / | /
Cc1cccc(C(=O)N/C(=C/c2ccc3c(c2)OCO3)C(N)=O)c1 | . | . | . | . | / | /
CCOc1ccc(/C=C/C(=O)Nc2nc3ccc(S(C)(=O)=O)cc3s2)cc1OC | . | 73 | . | . | . | .
COc1ccc(Cl)cc1-c1ccc(/C=N/N2C(=O)C3C4C=CC(C5CC45)C3C2=O)o1 (stereo not given) | . | . | . | . | / | /
COc1ccc(OC)c(CN2CCN(Cc3cccn3C)CC2)c1 | . | 62.9 | . | . | . | .
Cc1nnc(NC(=O)/C=C/c2c(F)cccc2Cl)s1 | . | . | . | . | / | /
CC(=O)C1=NN(c2ccc(Cl)cc2)C2C(=O)N(c3ccccc3Cl)C(=O)C12 (stereo not given) | . | . | . | . | / | /
O=C(c1ccc(-c2ccccc2)cc1)N1CCN(Cc2ccccc2C(F)(F)F)CC1 | . | 65 | . | . | . | .
O=C1c2cccnc2C(=O)N1c1ccccc1F | . | 57 | . | . | . | 31
COc1cccc(C(=O)N2CCN(Cc3cccc(Cl)c3)CC2)c1 | . | 52 | . | . | 50 | .
COc1ccc(CN2CCN(Cc3cc(OC)c(OC)cc3[N+](=O)[O-])CC2)c(OC)c1 | . | 80.0 | . | . | . | .
CC(NCc1cccnc1)C(=O)Nc1ccccc1 (stereo not given) | . | 75.1 | . | . | . | .
CCN1C(=O)/C(=C/c2ccc(-c3ccc([N+](=O)[O-])cc3)o2)NC1=S | . | 52 | . | . | . | .
COC(=O)Nc1ccc(S(=O)(=O)Nc2ccc(O)c(C)c2)cc1 | . | . | . | . | / | /
CC(=O)c1ccc(S(=O)(=O)NCCC(C)C)cc1 | . | . | . | . | / | /
CCCCOc1ccc(C(=O)N/C(=C/c2ccco2)C(=O)O)cc1 | . | 50.6 | . | . | 64.2 | . | AS interf DR=.
CC1CCN(C2CCN(Cc3ccc4c(c3)OCO4)CC2)CC1 | . | 54 | . | . | . | .
CC1(C)CC(N2COc3c(cc(Cl)c4cccnc34)C2)CC(C)(C)N1 | . | 52 | 40 | . | 68 | 100
CCOc1ccc(NC(=O)CSc2nc3cc(C(=O)NCc4ccccc4)ccc3c3nc4ccccc4n23)cc1 | . | . | . | . | / | /
Clc1ccccc1OCCCCN1CCNCC1 | . | 54.5 | . | . | . | .
CC(=O)Nc1ccc(Nc2nc(Nc3ccncc3)nc3c2ncn3-c2ccsc2)cc1 | . | . | . | . | / | /
COc1cccc(C(=O)N2CCN(Cc3cc(Br)ccc3OC)CC2)c1 | . | 58 | . | . | . | .
SMILES | FBW7 activator | MITF inh | TEAD-YAP block | GPR151 ag | MITF inh conf | AlphaScreen intf2 | others
CCOc1cc(C(=O)Nc2ccc(NC(=O)c3ccco3)cc2)cc(OCC)c1OCC | . | . | . | . | / | /
CCN1CCCC1CNCc1ccccc1F (stereo not given) | . | . | . | . | / | /
CNCCOc1ccccc1-c1ccccc1 | . | . | . | . | / | /
N#Cc1ccsc1NC(=O)CNCC1CCCO1 (stereo not given) | . | 60 | . | . | . | .
O=C1/C(=C/c2ccc3c(c2)OCO3)SC(=S)N1Cc1ccco1 | . | . | . | . | / | /
C=CCc1cc(Cl)ccc1OCCNCCN1CCOCC1 | . | 76.3 | . | . | . | .
CCCCc1ncc(CN2CCC3(CCC(CNC(=O)c4ccccc4)O3)CC2)[nH]1 (stereo not given) | . | 84 | . | . | . | .
CCOC(=O)c1c(NC(=O)c2nn(C)cc2Cl)sc2c1CCCC2 | . | 93 | . | . | . | .
CCOc1ccccc1C1C(C#N)=C(SCC(=O)Nc2ccc(Br)cc2)NC(=O)C1C(=O)OC (stereo not given) | . | 54 | . | . | . | .
Cc1ccc(NC(=O)COc2ncnc3ccc(Br)cc23)cc1[N+](=O)[O-] | . | . | . | . | / | /
COC(=O)c1ccc(-n2c(C)cc(/C=C(\C#N)C(=O)N3CCOCC3)c2C)cc1 | . | . | . | . | / | /
O=C(CSc1nc2cc(Cl)ccc2o1)Nc1ccccn1 | . | . | . | . | / | /
NNC(=O)C1[C@H](O)CC[C@@H]2CN3CCc4c([nH]c5ccccc45)[C@H]3C[C@@H]12 (stereo not given in full) | . | . | . | . | / | /
Cn1c(-c2cccc([N+](=O)[O-])c2)cnc1NCc1cccc(F)c1 | . | 52 | . | . | . | .
COc1ccc(/C=N/Nc2nnc3c(n2)[nH]c2ccc(Br)cc23)c(O)c1 | . | . | . | . | / | /
CC1CCCC(N2CCN(Cc3cccc(F)c3)CC2)C1 (stereo not given) | . | 68.6 | . | . | . | .
Cn1c(Cc2ccccc2)nnc1SC/C(O)=C(\C#N)c1nc2ccccc2[nH]1 | . | . | . | . | / | /
CC(C)NC(=O)C1CCN(C(=O)N2CCOc3ccccc32)CC1 | . | . | . | . | / | /
CCCCOC(=O)c1ccc(NC(=O)c2cc(-c3ccc(Br)cc3)nc3ccccc23)cc1 | . | 57 | . | . | . | .
COc1ccc(N2CCN(C(=O)c3ccc(SCc4ccccc4C)c([N+](=O)[O-])c3)CC2)cc1 | . | . | . | . | / | /
O=C(O)c1cc(N=Cc2nc(-c3ccc(Cl)cc3)oc2O)ccc1O | . | . | . | . | / | /
CCN1CCN(CCOc2ccc(C)cc2C)CC1 | . | 78 | . | . | . | .
CN1CCN(CCOCCOc2ccc(Cl)cc2C(C)(C)C)CC1 | . | 68 | . | . | . | 33
Cc1cnc(Nc2ccncc2)cc1Nc1ccccc1C(N)=O | . | . | . | . | / | /
CCOC(=O)c1cc2c(c(CSc3nc4cc(C(=O)OC)ccc4c(=O)n3CCN3CCOCC3)c1)OCOC2 | . | . | . | . | / | /
SMILES | FBW7 activator | MITF inh | TEAD-YAP block | GPR151 ag | MITF inh conf | AlphaScreen intf2 | others
COc1ccc(C)cc1NC(=O)CNCC1CCCO1 (stereo not given) | . | 53 | . | . | . | .
Fc1ccc(CN2CCN(Cc3cccc(Oc4ccccc4)c3)CC2)cc1 | . | 68.2 | . | . | . | .
NC(=O)c1ccccc1NS(=O)(=O)c1c[nH]c(=O)[nH]c1=O | . | . | . | . | / | /
CCN1C2=NCCN2c2cc(C)c(C)cc21 | . | . | . | . | / | /
O=C(O)CNC(=O)CC1S/C(=N/N=C/c2ccccc2O)NC1=O (stereo not given) | . | . | . | . | / | /
CCOc1cc(CN2CCN(C3CCCCC3)CC2)ccc1OC | . | 64 | . | . | . | .
O=C1CCCN1CCCNc1cc(N2CCOCC2)ncn1 | . | . | . | . | / | /
O=C(CN1CCc2ccccc2C1)Nc1ccc(C(=O)N2CCCCC2)cc1 | . | 60 | . | . | . | .
CC1CC(C)CN(c2ncnc3c2cnn3-c2ccccc2)C1 (stereo not given) | . | . | . | . | / | /

From PubChem
